As a reminder, the inhibition is the relative decrease from the control value, in per cent.

Assay [1] is described as follows: inhibitors of TNFa-induced NFkB p65 translocation, primary screen, imaging, HUVEC, MLSMR starter and 10KST1 sets (AID 438;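 active = inhibition above 20% together with a positive visual image hit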;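 note: compound added about 3h40 before a 20 min TNFalpha stimulation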;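 for inhibition: signal is the nuclear over cytoplasmic p65 intensity ratio per well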). Particulars: HUVEC TNFa-induced p65 nuclear translocation; cell count: measured here: nuclei count (cytotoxicity indicator), at 2.08 µM; inhibition: at 2 µM, stronger effect = higher value, 0% TNFa-plus-vehicle, 100% no-TNFa wells.
The nature of assay [2]: inhibitors of mutant huntingtin aggregation, primary screen, imaging, exon1htt(103Q)mCFP cells, high-content imaging (AID 483;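 active = visual image review flags a hit and inhibition of aggregation exceeds 20%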;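 note: compound exposure lasted 3 days before fixation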;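 for nuclei count: percent of the per-plate median nuclei count of sample wells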). Particulars: exon1htt(103Q)mCFP cell line, aggregate imaging, at 2 µM; inhibition of aggregation: stronger effect = higher value; nuclei count: measured here: cell count, toxicity.
Assay [3] is described as follows: inhibitors of E-selectin induction by TNFa, primary screen, imaging, HUVEC, immunofluorescence, MLSMR starter and 10KST1 sets (AID 487).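 For inhibition: signal is fraction of cell area covered by stained E-selectin grains.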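 For nuclei count: 100% = median nuclei count of all wells on the same plate.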 Particulars: HUVEC TNFalpha-induced E-selectin immunofluorescence imaging, at 2 µM; inhibition: stronger effect = higher value; nuclei count: measured here: cell number, toxicity.
Assay [4] addresses Voltage-gated potassium channel subunit beta-2 (Rattus norvegicus) (UniProt P62483). In words: KvBeta enzyme negative modulators, primary screen, biochemical, NADPH fluorescence (AID 622;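 active = fluorescence slope higher than the sample average by over 3 SD, cut at about -0.22 in these data, passing the limit was not always enough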;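 note: slope of raw intensity against log time taken from 70 to 1610 s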). Conditions: recombinant KvBeta, 4-cyanobenzaldehyde reduction, at 10 µM, stronger effect = higher value.
For assay [5] the target is unchanged. Nature of the assay: KvBeta positive modulators, primary screen, biochemical, NADPH fluorescence (AID 623;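 active = NADPH fluorescence slope more negative than the mean of all samples by about 3 SD, 99.7% confidence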;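 note: fluorescence intensity change per second fitted from 20 to 320 s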). Particulars: Recombinant KvBeta, NADPH fluorescence decrease slope, 10 min; at 10 µM; stronger effect = lower value.
Assay [6] has as its target Alpha-2C adrenergic receptor (Homo sapiens) (UniProt P18825). Nature of the assay: modulators of alpha2C/GIRK thallium flux, primary screen, cell-based, HEK293 alpha2C/GIRK1/2 (AID 624;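 active = fluorescence slope after compound addition differing from the mean of all screened samples at 99.7% confidence, in either direction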;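 note: slope of fluorescence ratio to pre-addition baseline per second over 15 to 24 s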). Particulars: thallium flux BTC fluorescence, at 10 µM, actives lie on both sides.
Assay [7] in a line: inhibitors of Sendai virus-induced IRF3 signaling, primary screen, TLR/RLR signaling modifier project, cell-based, Sendai virus stimulus, luciferase, 10K MLSCN set (AID 602276;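 active = inhibition at or above 50% at 10 µM; inactive = inhibition below 50%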;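 note: firefly luciferase from ISG56 promoter only with Renilla not read in this screen; 0% = Sendai virus plus DMSO and 100% = medium plus DMSO without virus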). Conditions: HEK293 RL24 IRF3 luciferase reporter, at 10 µM, stronger effect = higher value. (In general: A reporter such as luciferase makes a cellular process visible.)
A short description of assay [8]: inhibitors of poly I:C-induced TLR3 signaling, primary screen, cell-based, poly I:C stimulus, luciferase, 10K MLSCN set (AID 602277;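 active = inhibition of the reporter signal at or above 50%; inactive = inhibition below 50%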). Conditions: HEK293-TLR3 RL24 IRF3 luciferase reporter, at 10 µM, stronger effect = higher value.

Molecules are shown by their SMILES. Activity calls are given as the source filed them.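 Rule for the calls, unless noted: active = visually confirmed hit in the image check and inhibition above 20%; inconclusive = visually confirmed hit but inhibition not above 20%; inactive = no visual hit in the image check.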

Alpha-2C adrenergic receptor (Homo sapiens), sequence (P18825 whole entry, looked up): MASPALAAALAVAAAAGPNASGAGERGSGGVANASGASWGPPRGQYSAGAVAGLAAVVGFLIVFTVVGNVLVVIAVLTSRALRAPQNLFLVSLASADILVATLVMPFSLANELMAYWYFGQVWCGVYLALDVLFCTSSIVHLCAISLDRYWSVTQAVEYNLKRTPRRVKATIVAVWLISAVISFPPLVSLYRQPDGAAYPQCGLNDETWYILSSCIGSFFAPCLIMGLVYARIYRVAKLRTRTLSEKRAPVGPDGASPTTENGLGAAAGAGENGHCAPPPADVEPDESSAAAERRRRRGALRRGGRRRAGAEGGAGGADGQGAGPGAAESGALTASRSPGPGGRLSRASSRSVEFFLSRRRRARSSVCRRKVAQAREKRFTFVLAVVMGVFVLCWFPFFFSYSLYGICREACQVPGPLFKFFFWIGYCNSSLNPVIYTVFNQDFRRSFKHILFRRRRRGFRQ
Voltage-gated potassium channel subunit beta-2 (Rattus norvegicus), sequence (P62483 whole entry, looked up): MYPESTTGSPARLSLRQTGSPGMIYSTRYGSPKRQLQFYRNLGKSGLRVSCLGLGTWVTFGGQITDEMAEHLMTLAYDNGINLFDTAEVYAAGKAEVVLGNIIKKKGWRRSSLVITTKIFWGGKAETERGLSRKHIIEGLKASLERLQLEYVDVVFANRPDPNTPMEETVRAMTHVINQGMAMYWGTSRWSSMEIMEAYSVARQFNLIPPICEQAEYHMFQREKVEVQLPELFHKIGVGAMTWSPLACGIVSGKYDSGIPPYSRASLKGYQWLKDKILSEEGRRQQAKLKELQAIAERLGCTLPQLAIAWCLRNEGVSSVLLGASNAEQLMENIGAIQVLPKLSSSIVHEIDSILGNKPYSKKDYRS

For `CC(C)C(NC(=O)c1ccc(S(=O)(=O)N2CCOCC2)cc1)c1nc2ccccc2[nH]1` (centres undefined), in assay [1], the cell count is 276. Further, the inhibition in assay [1] was 15.9% (inactive); in assay [3], 8.4% (inactive); in assay [7] it was 13.3% (inactive); in assay [8] it was 26% (inactive). Moreover, the inhibition of aggregation in assay [2] is -10.8% (inactive). For the same molecule, the nuclei count in assay [2] was determined as 114%; in assay [3], 98.7%. Also, in assay [4], the fluorescence slope is -0.436 (inactive). The NADPH fluorescence slope in assay [5] is -9.2e-05 (inactive). For the same molecule, the slope in assay [6] was 0.00591 (inactive).

On to `CCCCN(C)CCCNC(=O)CC1Oc2ccccc2NC1=O` (centres undefined), for which the cell count in assay [1] turned out to be 585. Further, the inhibition is -2.7% (inactive) in assay [1], -11.7% (inactive) in assay [3], 13.8% (inactive) in assay [7] and 36.6% (inactive) in assay [8]. Besides, the inhibition of aggregation in assay [2] is 18.9% (inactive). For the same molecule, the nuclei count in assay [2] was found to be 104%; in assay [3] it was 131%. Further, in assay [4], the fluorescence slope is -0.493 (inactive). The NADPH fluorescence slope in assay [5] was 1.6e-05 (inactive). In assay [6], the slope was 0.00638 (inactive).

For `CC1CCc2nn(CC(=O)NCCN3CCOCC3)cc2C1` (centres undefined), in assay [1], the cell count worked out at 605. The inhibition in assay [1] was 4% (inactive); in assay [3], 42.1% (inactive); in assay [7], 7.91% (inactive); in assay [8] it was 24.3% (inactive). In addition, the inhibition of aggregation in assay [2] was -0.2% (inactive). The nuclei count amounted to 94.5% in assay [2] and 97% in assay [3]. Further, the fluorescence slope in assay [4] was -0.612 (inactive). In assay [5], the NADPH fluorescence slope is 5.1e-06 (inactive). The slope in assay [6] is 0.00648 (inactive).

Take `CC1/C(=N/O)C(CN(C)C)C2CC1C2(C)C` (centres undefined): in assay [1], the cell count was 347. Also, the inhibition in assay [1] was -2.5% (inactive); in assay [3], 13.2% (inactive); in assay [7] it was 3% (inactive); in assay [8] it was 11.5% (inactive). For the same molecule, in assay [2], the inhibition of aggregation was 7.8% (inactive). The nuclei count was determined as 30.1% in assay [2] and 101% in assay [3]. Also, the fluorescence slope in assay [4] is -0.592 (inactive). Besides, the NADPH fluorescence slope in assay [5] was 1.8e-05 (inactive). In assay [6], the slope was 0.0062 (inactive).

In the case of `COc1ccc(C)cc1NC(=O)COCC(=O)O`, in assay [1], the cell count was 710. Besides, the inhibition in assay [1] was -28.6% (inactive); in assay [3], -22.9% (inactive); in assay [7] it was -0.927% (inactive); in assay [8], 9.35% (inactive). Further, the inhibition of aggregation in assay [2] is 4.1% (inactive). Further, the values for the nuclei count in assay [2] and in assay [3] were 100% and 102%, respectively. For the same molecule, in assay [4], the fluorescence slope was -0.605 (inactive). The NADPH fluorescence slope in assay [5] was -1.6e-05 (inactive). In assay [6], the slope was 0.00568 (inactive).

Take `COc1ccc(-c2nc3c(n2O)CCC/C3=N\O)cc1`: the cell count in assay [1] is 319. Further, the inhibition in assay [1] is -8% (inactive); in assay [3] it was -2.4% (inactive); in assay [7] it was -16.5% (inactive); in assay [8], -26.8% (inactive). Moreover, the inhibition of aggregation in assay [2] was 0.2% (inactive). Besides, the nuclei count in assay [2] stood at 98.1%; in assay [3] it was 113%. Further, the fluorescence slope in assay [4] is -0.413 (inactive). Also, the NADPH fluorescence slope in assay [5] is -7.6e-05 (inactive). In addition, in assay [6], the slope is 0.00746 (inactive).

In the case of `COc1ccc(C(=O)Nc2cccc(C)c2)cc1S(=O)(=O)N1CCOCC1`, the cell count in assay [1] is 550. For the same molecule, the inhibition in assay [1] was -25.9% (inactive); in assay [3], -48.3% (inactive); in assay [7], 6.15% (inactive); in assay [8], 3.92% (inactive). In addition, the inhibition of aggregation in assay [2] is 0.7% (inactive). In addition, the nuclei count in assay [2] was 102%; in assay [3] it was 111%. Also, the fluorescence slope in assay [4] was -0.572 (inactive). For the same molecule, in assay [5], the NADPH fluorescence slope was -5.7e-05 (inactive). Also, the slope in assay [6] was 0.0063 (inactive).

In the case of `O=C(O)c1cc(-c2ccccc2Cl)n[nH]1`, the cell count in assay [1] came to 240. The inhibition in assay [1] is 8% (inactive); in assay [3], -51% (inactive); in assay [7], 11.2% (inactive); in assay [8], 22.8% (inactive). The inhibition of aggregation in assay [2] was -10.1% (inactive). The nuclei count came out at 109% in assay [2] and 97.9% in assay [3]. Moreover, in assay [4], the fluorescence slope is -0.604 (inactive). The NADPH fluorescence slope in assay [5] is -2e-05 (inactive). Further, the slope in assay [6] was 0.00669 (inactive).

For the molecule `COc1cc(Br)cc(CN2CCN(C/C=C/c3ccccc3)CC2)c1O`, in assay [1], the cell count worked out at 273. Also, the inhibition in assay [1] was 5.8% (inactive); in assay [3] it was 3% (inactive); in assay [7], -0.336% (inactive); in assay [8], -8.7% (inactive). The inhibition of aggregation in assay [2] was -5% (inactive). In addition, the nuclei count worked out at 98.5% in assay [2] and 108% in assay [3]. The fluorescence slope in assay [4] was -0.606 (inactive). Besides, the NADPH fluorescence slope in assay [5] is -8.8e-06 (inactive). Further, in assay [6], the slope was 0.00359 (inactive).

Take `O=C(CS(=O)CC(=O)Nc1cccc2c1CCCC2)Nc1ccc(F)cc1` (centres undefined): in assay [1], the cell count was determined as 210. Also, the inhibition is 2.1% (inactive) in assay [1], 26.9% (inactive) in assay [3], 12.7% (inactive) in assay [7] and 18.9% (inactive) in assay [8]. For the same molecule, in assay [2], the inhibition of aggregation was -8.6% (inactive). Further, the values for the nuclei count in assay [2] and in assay [3] were 84.1% and 80.2%, respectively. Moreover, the fluorescence slope in assay [4] was -0.621 (inactive). For the same molecule, the NADPH fluorescence slope in assay [5] is 1e-05 (inactive). Moreover, in assay [6], the slope was 0.00343 (inactive).

As for `CC(C)c1nnc(SCC(=O)NCc2ccco2)n1C`, the cell count in assay [1] is 248. For the same molecule, the inhibition was 2.2% (inactive) in assay [1], 21.4% (inactive) in assay [3], 3.77% (inactive) in assay [7] and 97.8% (active) in assay [8]. In addition, the inhibition of aggregation in assay [2] is -12.1% (inactive). The nuclei count came to 77% in assay [2] and 86.7% in assay [3]. Further, the fluorescence slope in assay [4] was -0.485 (inactive). For the same molecule, the NADPH fluorescence slope in assay [5] is 1.5e-05 (inactive). In addition, in assay [6], the slope was 0.00695 (inactive).

Regarding `CCOC(=O)N1CCC(NC(=O)Cn2ncc3c4ccccc4n(C)c3c2=O)CC1`, the cell count in assay [1] was 557. Besides, the inhibition in assay [1] is -1% (inactive); in assay [3], -47.7% (inactive); in assay [7], 14.9% (inactive); in assay [8] it was 26% (inactive). Moreover, in assay [2], the inhibition of aggregation is -0.9% (inactive). Besides, the nuclei count is 98.6% in assay [2] and 105% in assay [3]. The fluorescence slope in assay [4] was -0.28 (inactive). The NADPH fluorescence slope in assay [5] was -2.3e-05 (inactive). The slope in assay [6] was 0.00602 (inactive).

On to `CCOc1ccc(C(=O)OCc2nnc(-c3cccs3)o2)cc1OC`, for which, in assay [1], the cell count came to 737. Besides, the inhibition in assay [1] is 7.1% (inactive); in assay [3], -51.1% (inactive); in assay [7], 12.1% (inactive); in assay [8], 27.5% (inactive). Moreover, the inhibition of aggregation in assay [2] is 4.7% (inactive). Also, the figures for the nuclei count in assay [2] and in assay [3] were 101% and 137%, respectively. In addition, the fluorescence slope in assay [4] was -0.603 (inactive). In assay [5], the NADPH fluorescence slope is 1.9e-06 (inactive). Besides, the slope in assay [6] is 0.00555 (inactive).

With `Cc1ccc(CSC2=NCCN2C(=O)c2ccco2)cc1`, the cell count in assay [1] was 661. Besides, the inhibition in assay [1] was 1.3% (inactive); in assay [3] it was -11.6% (inactive); in assay [7], -0.0387% (inactive); in assay [8], 0.194% (inactive). In addition, the inhibition of aggregation in assay [2] is -14.6% (inactive). Further, the results for the nuclei count in assay [2] and in assay [3] were 106% and 115%, respectively. Moreover, the fluorescence slope in assay [4] is -0.613 (inactive). The NADPH fluorescence slope in assay [5] is -1.3e-05 (inactive). The slope in assay [6] is 0.00684 (inactive).

Values taken from PubChem BioAssay.
